High-throughput results (PubChem)
SARS PLpro yeast = SARS-CoV PLP inhibition in yeast; S. cerevisiae expressing SARS-CoV PLpro, growth rescue; Potency, µM (doses to about 32.9 µM), actives largely listed as activators; 330,000 tested, 0.19% active; AID 485353; calls by dose curve; also: nearly all actives have a fitted effect of over 55% in size
NS1 inh = influenza NS1 inhibition | 270,000 tested, 0.4% active | Potency, µM (series often up to 46.1 µM); calls by dose curve; also: actives are rising curves; nearly all actives have a fitted effect of over 50% in size
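In this qHTS, NS1 from influenza A is expressed in budding yeast, where it slows growth. Cells are switched from glucose to 2% galactose medium (pH 6.0, -URA), treated with compound, and growth recovery is read at OD600.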
Shiga inhibitor = blocks Shiga toxin action in Vero cells | Vero cells, Shiga toxin protein synthesis inhibition reporter | inhibition, % at 38.7 µM | 290,000 tested, 9.2% active | AID 2315; in the data active = inhibition mostly above about 28%, no sharp cut-off; inactive = mostly below about 43%
Pf growth 48h = inhibits P. falciparum growth in the first generation, 48 h; 310,000 tested, 5.9% active; AID 504832; P. falciparum luciferase growth in erythrocytes, 48 h; Potency, µM (top dose mostly 28.7 µM), hits mostly inhibitors
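A one-generation exposure of luciferase-tagged malaria parasites in RPMI 1640/Albumax erythrocyte culture, 37 C and 5% CO2. Inhibition is inferred from decreased luminescence after adding detection reagent.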
Pf growth 96h = P. falciparum growth inhibition at 96 hours. P. falciparum luciferase reporter growth, 96 h. Potency, µM (series often up to 28.7 µM), hits mostly inhibitors. 320,000 tested, 6.9% active
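Erythrocytes infected with luciferase-expressing P. falciparum were dispensed at 2% hematocrit and 0.05% parasitemia (final), then incubated with compounds 96 hours at 37 C in 5% CO2. Luminescence after detection reagent addition reported growth.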
Cycloheximide cs = counter-screen for Shiga toxin inhibitors: cycloheximide protein synthesis inhibition; max response, %; AID 2314; cell reporter, cycloheximide protein synthesis inhibition counterscreen; 300,000 tested, 12% active; in the data active = max response mostly above about 13%, no sharp cut-off; inactive = mostly below about 14%; also: read at 38.3 µM for the half of the compounds with a filed dose
Each line names hits and unclear results; the compound was inactive in the other large screens. Most compounds without a hit are left out; they make up all but 21% or so of the library. Unless noted, calls follow the shape of the dose curve; as a rule, active = well fitted inhibition curve with a large enough effect; inconclusive = small, poorly fitted or top-dose-only effect, or another doubt; inactive = no such curve, though single readings can be large or run the other way.

Cc1cc(C)n2c(Nc3ccc4c(c3)OCCO4)c(-c3ccc(C)o3)nc2n1	Pf growth 96h 5.9µM (no result: Pf growth 48h)
COc1ccc(C)cc1NC(=O)CN1C(=O)COc2ccc(S(=O)(=O)N3CCCCC3)cc21	none
CC(=O)Nc1ccc(C(=O)OCc2ccc(F)cc2)cc1	Pf growth 48h inconclusive
CCC1CCCCN1S(=O)(=O)c1ccc(S(=O)(=O)N(Cc2ccccn2)CC2CCCO2)cc1 (stereo not given)	none
COc1ccc(C(=O)N/N=C(\N)c2cc3ccccc3oc2=O)cc1	Pf growth 96h inconclusive
Cc1ccc2oc(-c3ccc(NC(=O)c4ccc5c(c4)OCO5)cc3)nc2c1	Shiga inhibitor 58.4, Cycloheximide cs 36.6
C=CCN([C@@H](CC(C)C)C(=O)OC)S(=O)(=O)N(CC=C)[C@@H](CC(C)C)C(=O)OC	Pf growth 48h 4.7µM, Pf growth 96h inconclusive (no result: NS1 inh, Shiga inhibitor, Cycloheximide cs)
C/C(=N/NC(=O)c1ccc(C)s1)c1cccc(NC(=O)c2ccoc2C)c1	Cycloheximide cs 32
COc1ccccc1OCCNC(=O)c1cc(SC)ccc1Cl	none
O=C(Nc1ccc(N2CCCCC2)c(Cl)c1)c1ccc2c(c1)OCCO2	Cycloheximide cs 45 (no result: Pf growth 96h)
CCc1noc(C)c1C(=O)N(CCC(C)C)c1c(N)n(Cc2ccccc2)c(=O)[nH]c1=O	Pf growth 48h inconclusive (no result: NS1 inh, Shiga inhibitor, Cycloheximide cs)
CC[C@]12c3[nH]c4cc(CCC(=O)N(C)C)ccc4c3CCN1C(=O)[C@@H](CC(=O)NCCCn1ccnc1)C[C@@H]2C(=O)N1CCN(C(=O)c2ccco2)CC1	none (no result: NS1 inh, Shiga inhibitor, Pf growth 48h, Pf growth 96h, Cycloheximide cs)
Cn1nnnc1SCc1ccc(CSc2nnnn2C)cc1	none
Fc1cccc(CCN2CCNC[C@@H]2CC2CCCCC2)c1	Pf growth 48h inconclusive, Pf growth 96h inconclusive (no result: NS1 inh, Shiga inhibitor, Cycloheximide cs)
CCOC(=O)N1CCN(C(=O)C2CCN(C(=O)c3ccc(C(C)(C)C)cc3)CC2)CC1	Pf growth 48h 9.28µM
Cc1cc(C(=O)CSc2nnc(-c3cccs3)o2)c(C)n1-c1ccccc1	Shiga inhibitor 77, Pf growth 96h inconclusive, Cycloheximide cs 12
O=C(O)CCC(=O)NNC(=O)CCC(=O)Nc1ccccc1	none
COc1cccc(NC(=O)c2ccccc2Oc2ccccc2)c1	Pf growth 96h inconclusive
COc1ccc(-c2cn3c(n2)CCC3)cc1	Shiga inhibitor 54, Cycloheximide cs 38
Clc1ccc(-c2nnn(Cc3nc4ccccc4s3)n2)cc1	Shiga inhibitor 96, Cycloheximide cs 25
Cc1cc(NC(=O)c2cc(CC(C)C)on2)no1	Shiga inhibitor 81, Cycloheximide cs 43
CCOC(=O)C1=C(c2ccccc2)Nc2ncnn2C1c1ccc(OC)c(OC)c1OC (stereo not given)	Pf growth 96h inconclusive
C/C(=N/N1CCN(Cc2ccccc2)CC1)c1ccc(Br)cc1	none
COc1ccc(-c2cc3ccc(OC(C)C(=O)O)cc3oc2=O)cc1 (stereo not given)	Pf growth 96h inconclusive, Cycloheximide cs 13 (no result: SARS PLpro yeast)
COc1cc(/C=C2/C(=N)N3C=CSC3=NC2=O)ccc1OCCCOc1ccccc1C	Shiga inhibitor 53.6
C=CCN(CC=C)S(=O)(=O)c1ccc2nc(NC(=O)C3CCCO3)sc2c1 (stereo not given)	Pf growth 96h inconclusive
Cc1cc(C(=O)N/N=C/c2ccc(Cl)c([N+](=O)[O-])c2)c(C)n1-c1ccc(F)cc1	Shiga inhibitor 34.5, Pf growth 48h 13.1µM, Pf growth 96h 13.1µM
COc1cc2ccccc2cc1C(=O)Nc1ccc(Cc2ccncc2)cc1	Pf growth 96h 4.15µM (no result: Pf growth 48h)
Cc1ccc(-c2ocnc2C(=O)Nc2nc(C)cs2)cc1	Cycloheximide cs 72 (no result: Shiga inhibitor)
Cc1ccc(C)c(NC(=S)N=Nc2c(O)n(C)c3ccc(S(=O)(=O)N4CCOCC4)cc23)c1	Pf growth 48h 6.6µM
N#Cc1ccc(C(=O)NC2CCCCCCC2)cc1	Shiga inhibitor 83, Cycloheximide cs 22
COc1cc(C(=O)Nc2nc(C)c(Cc3ccc4c(c3)OCO4)s2)cc(OC)c1OC	NS1 inh inconclusive, Pf growth 48h inconclusive, Pf growth 96h inconclusive
CC(C)Cc1nnc(NC(=O)CCC(=O)N2CCN(c3ccccn3)CC2)s1	none (no result: Pf growth 48h)
COC(=O)c1ccc(NC(=O)c2ccc(CN3CCOCC3)cc2)cc1	Pf growth 48h inconclusive (no result: Pf growth 96h)
Cc1ccc2nc(C)c(C(=O)NN=C3CCN(C)CC3)n2c1	none
CNc1ccccc1C(=O)OCC(=O)c1ccccc1	Shiga inhibitor 33, Cycloheximide cs 46
CN(CCO)c1nc2c(c(=O)n(Cc3ccc(Cl)cc3)c(=O)n2C)n1C	none
CCOc1ccc2cc(C#N)c(SCC(=O)NC(C)CC)nc2c1 (stereo not given)	Pf growth 96h 7.4µM
Oc1c(/C=C/C=C/C=Nc2ccccc2)sc(=S)n1Cc1ccccc1	Shiga inhibitor 72, Cycloheximide cs 25
Cc1c(C)n(CCc2ccccc2)c2ncnc(NCCCN(C)C)c12	Shiga inhibitor 28.0, Pf growth 48h inconclusive, Pf growth 96h inconclusive
COc1cccc(N2CCN(C(=O)c3ccc(CS(=O)c4ccc(C)cc4)o3)CC2)c1 (stereo not given)	Pf growth 96h inconclusive
Cc1ccc(C)c(S(=O)(=O)N2CCN(C(=O)C3CCN(c4ncnc5sc(C)c(C)c45)CC3)CC2)c1	Pf growth 48h 5.2µM, Pf growth 96h inconclusive (no result: NS1 inh, Shiga inhibitor, Cycloheximide cs)
CC(NC(=O)CSc1ncccn1)c1ccccc1 (stereo not given)	Pf growth 96h inconclusive
CN(C)C(=O)CCc1ccc2c3c([nH]c2c1)[C@]1(C)[C@@H](C(=O)N2CCOCC2)C[C@H](CC(=O)NCCC2=CCCCC2)C(=O)N1CC3	none (no result: NS1 inh, Shiga inhibitor, Pf growth 48h, Pf growth 96h, Cycloheximide cs)
CC(=O)N1c2ccc(S(=O)(=O)N3CCCC(C(=O)Nc4ccc(F)cc4)C3)cc2CC1C (stereo not given)	Pf growth 48h inconclusive
O=C(CSc1nc2[nH]ncc2c(=O)n1-c1ccccc1Br)NCc1ccco1	NS1 inh inconclusive, Pf growth 48h 11.7µM
COc1ccccc1CNC(=O)COC(=O)C1CCN(S(=O)(=O)c2ccccc2)CC1	Pf growth 48h inconclusive (no result: NS1 inh, Shiga inhibitor, Cycloheximide cs)
Cc1ccc2c(c1)sc(=NC(=O)C1CC1)n2C	Shiga inhibitor 89, Cycloheximide cs 45
CC(C)C(OC(=O)c1nsc(Cl)c1Cl)C(=O)NC1CCCCC1 (stereo not given)	none
COc1ccccc1N1CCN(CC(O)COc2ccc(S(=O)(=O)N3CCOCC3)cc2)CC1 (stereo not given)	Pf growth 96h 8.3µM (no result: Pf growth 48h)
O=C(COc1ccccc1)Nc1nnc(-c2ccc(F)cc2)o1	Pf growth 96h 12µM
N=C(N)SCCc1ccccn1	none (no result: SARS PLpro yeast, Shiga inhibitor, Pf growth 48h, Pf growth 96h, Cycloheximide cs)
O=C(c1cc2c(=O)oc3ccccc3c2s1)N1CCOCC1	Pf growth 96h inconclusive, Cycloheximide cs 31
COCCCn1cc(C(=O)c2cc(Br)ccc2O)cc(C#N)c1=O	Pf growth 48h inconclusive, Pf growth 96h 9.3µM (no result: NS1 inh)
O=C1Nc2ccc(Br)cc2C1(O)c1ccc(F)cc1 (stereo not given)	Pf growth 48h inconclusive
CC(C)(C)c1cc(OC(=O)c2ccccc2F)ccc1O	Shiga inhibitor 33
Cc1ccc(S(=O)(=O)Cn2nnnc2C(C(C)C)N2CCN(Cc3ccco3)CC2)cc1 (stereo not given)	Pf growth 48h 10µM
O=C(c1ccccc1)c1c[nH]c(C(=O)NCCCn2ccnc2)c1	none
